Assay outcomes (PubChem)
GBA enhancer = GBA activity enhancers in patient fibroblasts, primary screen, cell-based. Lysosomal acid glucosylceramidase (Homo sapiens), P04062. AID 784, 2007. 30,000 tested, 0.44% active. L444P Gaucher fibroblasts, 4-MU-glucoside fluorescence, 3 days. activation, % at 10 µM; in the data active = activation above about 65%;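 note: 0% = vehicle wells and 100% = positive control wells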
Target sequence (P04062 whole entry L483P): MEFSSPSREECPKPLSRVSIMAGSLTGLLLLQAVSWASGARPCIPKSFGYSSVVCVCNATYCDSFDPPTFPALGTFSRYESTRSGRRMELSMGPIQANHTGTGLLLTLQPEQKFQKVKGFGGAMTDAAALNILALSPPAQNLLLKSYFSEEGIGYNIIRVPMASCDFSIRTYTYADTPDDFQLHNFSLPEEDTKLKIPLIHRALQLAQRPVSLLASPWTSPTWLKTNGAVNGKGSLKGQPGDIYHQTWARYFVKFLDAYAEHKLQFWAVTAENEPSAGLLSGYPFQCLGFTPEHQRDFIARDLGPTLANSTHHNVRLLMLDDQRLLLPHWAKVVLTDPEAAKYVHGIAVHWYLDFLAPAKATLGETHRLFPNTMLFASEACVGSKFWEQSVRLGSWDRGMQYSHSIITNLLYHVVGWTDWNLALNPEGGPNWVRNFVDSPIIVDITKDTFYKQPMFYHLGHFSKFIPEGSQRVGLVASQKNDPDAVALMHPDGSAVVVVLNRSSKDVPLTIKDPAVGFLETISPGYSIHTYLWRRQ
Starred values were filed as active, the others as inactive. The entries come from a sample that favours hits as a whole.

SMILES | GBA enhancer
O=C1CCC(=O)N1CCCCCc1nc(-c2ccccc2)no1 | -4.4
CC1(C)Oc2ccc(C(=O)NC3CCCC3)cc2N(CC(=O)NC2CCCCC2)C1=O | -19.6
CC(C)(NCc1ccccc1Cl)C(=O)O | 9.5
CCOC(=O)N1CCN(C(=O)c2cn(CCOC)c(=O)c3c2c2ccccc2n3C)CC1 | -0.4
COC(=O)CC1Sc2ccccc2NC1=O (stereo unspecified) | -22.0
Cc1ccc(C)c(N(C)S(=O)(=O)c2cccc3nsnc23)c1 | 77.2*
Cc1ccc(C(=O)CSc2nnc(-c3cccnc3)n2N)cc1 | -20.0
O=S(=O)(NCCc1csc(-c2ccccc2)n1)c1ccc2c(c1)OCCO2 | 53.8
Cc1cccc2cc(CN(Cc3ccccc3)C(=O)N(C)C)c(=O)[nH]c12 | -7.8
N#CC1=C(N)N(c2ccc(Br)cc2)C2=C(C(=O)CCC2)C1c1cccnc1 (stereo unspecified) | 0.7
CCOC(=O)C1CCCCN1Cc1ccccc1C(F)(F)F (stereo unspecified) | 13.8
NC(=O)NC(=O)CSc1cccc(C(F)(F)F)c1 | -20.8
O=C1CC(N(Cc2ccco2)C(=O)Nc2ccc(F)cc2)C(=O)N1c1ccc(F)cc1 (stereo unspecified) | 5.3
COc1ccc(Cl)cc1C(=O)Nn1cnc2ccccc2c1=O | -14.8
CCn1c(COc2ccc(C)cc2)nnc1SCC(=O)Nc1ccc2c(c1)OCCO2 | 4.3
C=CCn1c(-c2ccco2)n[nH]c1=S | 5.8
CC(OC(=O)c1cccs1)C(=O)NCc1cccs1 (stereo unspecified) | 1.4
CCOc1ccccc1-n1c(SCC(=O)N2CCOCC2)nnc1-c1ccccn1 | -3.7
Cc1ccn2cc(C(=O)Nc3ccccc3N3CCOCC3)nc2c1 | 91.6*
S=c1[nH]nc(Cc2ccccc2)n1Cc1ccco1 | 100.5*
CCN1CCCC1CNC(=O)C1c2cc(OC)c(OC)cc2C(=O)N(C)C1c1cccnc1 (stereo unspecified) | -43.8
O=C(O)c1ccc2c(c1)CC(c1ccccc1)OC2=O (stereo unspecified) | -20.7
O=C(CSc1ncnc2c1oc1ccccc12)Nc1ccccc1C(F)(F)F | -19.4
CCC(c1nnc(SCc2nc3ccccc3s2)n1Cc1ccccc1)N(C)C (stereo unspecified) | -0.1
COn1c(SCC(=O)N(C)C)nc2ccccc2c1=O | -10.9
SMILES | GBA enhancer
CC1=C(C(=O)Nc2cccnc2)C(c2ccccn2)n2nnnc2N1 (stereo unspecified) | 27.4
CC(=O)c1cccc(NC(=O)C=C(C)C)c1 | 0.6
Cc1ccc(C)c(/C(O)=C2\C(=O)C(=O)N(CCCn3ccnc3)C2c2ccncc2)c1 (stereo unspecified) | 84.4*
COc1ccccc1-n1c(SCC(=O)N2CCCC2)nc2cccnc21 | -32.2
CCOc1cc(S(=O)(=O)NCc2ccccn2)c(C)cc1C | -14.5
CN=C1SC(CC(=O)Nc2cccc(C(F)(F)F)c2)C(=O)N1C (stereo unspecified) | 135.1*
Cn1cc(/C(Cc2ccccc2)=N\O)c2ccccc21 | 4.0
CCOCCCn1c(=N)c(C(=O)NCCN2CCOCC2)cc2c(=O)n3cccc(C)c3nc21 | 75.0*
O=C(Nc1ccccc1N1CCOCC1)c1ccc2ccccc2n1 | 19.8
CC(C)n1c(=S)[nH]c2c1c(=O)[nH]c(=O)n2C | 135.7*
O=C(OCC#CCSc1nc2ccccc2s1)c1ccco1 | -5.3
Cc1cc(C)nc(-n2nc(C)cc2NC(=O)c2cc3ccccc3oc2=O)n1 | 114.0*
Cc1ccc(-n2nnnc2SCc2nnc(-c3ccccc3Br)o2)c(C)c1 | 0.6
CCN(CCCNC(=O)C1CCN(S(=O)(=O)c2cnc[nH]2)CC1)c1cccc(C)c1 | -19.8
CC1=C(C(=O)Nc2ccccc2)C(c2ccncc2)n2nnnc2N1 (stereo unspecified) | -5.8
CC(=O)c1cccc(NC(=O)N2CCCC2C(=O)NCc2ccc(C)cc2)c1 (stereo unspecified) | 23.4
C=CCn1c(-c2cc(OC)c(OC)c(OC)c2)n[nH]c1=S | -6.6
O=C1Nc2ccccc2C(O)(C(=O)NCc2ccco2)N1c1ccc(Cl)cc1 (stereo unspecified) | -29.8
Cc1cc(C)nc(NS(=O)(=O)c2ccc(N3C(=O)C4CC=C(Cl)CC4C3=O)cc2)n1 (stereo unspecified) | 4.4
CC(=O)Nc1ccc(S(=O)(=O)/N=C2\SCCN2S(=O)(=O)c2ccc(NC(C)=O)cc2)cc1 | -1.3
O=C(CCCNS(=O)(=O)c1cccc2nsnc12)NCc1ccc(Cl)cc1 | -35.5
CCC(C)Oc1cccc(C(=O)Nc2ccccc2N2CCOCC2)c1 (stereo unspecified) | -1.7
Cc1ccccc1CS(=O)(=O)Cc1ccc(C(=O)NCc2ccco2)o1 | 170.7*
CC(C)CCNC(=O)CN(C)S(=O)(=O)c1cccc2nsnc12 | 0.3
COCc1nnc(NC(=O)c2ccc(S(=O)(=O)N3CCCCCC3)cc2)o1 | 2.1
Cc1ccc(C2/C(=C(\O)c3c(C)nc4ccccn34)C(=O)C(=O)N2CCCN2CCOCC2)o1 (stereo unspecified) | -12.6
N#Cc1cc2c(=O)n3ccccc3nc2n(CCCn2ccnc2)c1=N | -14.4
Cc1ccc(C(C(=O)NC2CCCCC2)N2CCCC2)cc1 (stereo unspecified) | 126.8*
